An excerpt weighted towards active compounds, which were near 4.6% of everything screened.
TIM10 inh = growth inhibitors of isogenic TIM10 control yeast, primary screen, counter-screen for tim10-1 yeast inhibitor project, luminescence, uHTS. S. cerevisiae TIM10 strain growth, BacTiter-Glo luminescence, 24 h. inhibition, % at 10 µM. 1.4% of 330,000 active. AID 463195, 2010;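 active = inhibition of 40% or more at the single tested concentration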;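 also: wild-type TIM10 isogenic control strain grown at permissive 25 °C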
tim23-1 inh = growth inhibitors of tim23-1 mutant yeast, primary screen, luminescence, uHTS. S. cerevisiae tim23-1 growth, BacTiter-Glo luminescence, 24 h. inhibition, % at 20 µM. 1.3% of 330,000 active;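 active = growth inhibition of the mutant yeast at or above 50%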;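 also: temperature-sensitive mutant grown at 25 °C; plate controls were DMSO-treated mutant yeast for no effect and medium wells lacking yeast for full effect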
SKKanGAS inh = S. pyogenes SKKanGAS growth inhibitors in kanamycin, primary screen, streptokinase expression inhibitor project, SKKanGAS strain, BacTiter-Glo luminescence | 1.3% of 300,000 active | inhibition, % at 7.5 µM | 6 h | AID 1662, 2009;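 active = mean replicate score, as percent of positive control median, at least 50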;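 also: strain carries kanamycin resistance gene driven by streptokinase promoter and grows in 40 µg/ml kanamycin; loss of luminescence reflects streptokinase promoter inhibition or plain growth inhibition; 0% = median of DMSO wells and 100% = positive control at its reference dose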
V-ATPase pHluor = regulators of yeast V-ATPase proton pumping, primary screen, pHLuorin cytosolic pH fluorescence | 0.37% of 350,000 active | response, % at 10 µM | AID 504577, 2011 | S. cerevisiae; in the data active = response mostly above about 7.3%, no sharp cut-off; inactive = mostly below about 5.4%; also: actives read high
PfHsp90 set2 = growth inhibition of PfHsp90-expressing yeast, primary screen, antimalarial PfHsp90 inhibitor project, S. cerevisiae, BacTiter-Glo luminescence, single point, set 2; BacTiter-Glo ATP, 48 h; yeast lacking PDR1 and PDR3 efflux regulators; inhibition, % at 9.4 µM; 0.32% of 310,000 active;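 active = every replicate shows inhibition above about 80%, whatever the replicate mean, limit read from the data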;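 also: 0% = DMSO neutral controls and 100% = 20 µM radicicol positive controls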
tim10-1 inh = growth inhibitors of tim10-1 mutant yeast, primary screen, luminescence, uHTS. 2.2% of 330,000 active. AID 463190, 2010. S. cerevisiae tim10-1 ts strain growth, BacTiter-Glo, 24 h. inhibition, % at 20 µM;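 active = inhibition of at least 40%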;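 also: mutant grown at 25 °C; 0% = DMSO wells with yeast and 100% = wells holding no yeast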
tim10-1 confirm = growth inhibitors of tim10-1 mutant yeast, confirmation, single concentration, luminescence, S. cerevisiae; shares compounds with tim10-1 inh; S. cerevisiae tim10-1 ts strain growth, BacTiter-Glo, 24 h; inhibition, % at 20 µM; 56% of 7,400 active; AID 463213, 2010;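 active = inhibition of yeast growth at or above a set limit in either of two repeat tests at 20 µM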;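 also: tim10-1 mutant grown at permissive 25 °C to find synthetic lethal compounds; 0% = DMSO yeast wells and 100% = medium wells without yeast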
tim10 confirm = growth inhibitors of wild-type TIM10 yeast, confirmation, counter-screen for tim10-1 synthetic lethality project, single concentration, luminescence, S. cerevisiae. 63% of 4,600 active. S. cerevisiae tim10 strain growth, BacTiter-Glo luminescence, 24 h. inhibition, % at 10 µM. shares compounds with TIM10 inh;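 active = inhibition of yeast growth at or above a set limit in either of two replicates at 10 µM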;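 also: this counterscreen used the strain with wild-type TIM10; 0% = yeast with DMSO and 100% = medium wells lacking yeast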
Numbers without * were called inactive.

COc1ccccc1CNC(=O)c1c(N)n(CCCN2CCOCC2)c2nc3ccccc3nc12 was read as SKKanGAS inh 30, V-ATPase pHluor 1 and PfHsp90 set2 15.
Screening COc1ccc(/C=C2\CCc3ccccc3C2=O)cc1Cn1nc(C)cc1C returned TIM10 inh 49*, tim23-1 inh 47, SKKanGAS inh 13, V-ATPase pHluor 0, PfHsp90 set2 -1, tim10-1 inh 45*, tim10-1 confirm 37* and tim10 confirm 40*.
Screening COc1ccc(C(=O)Nc2c(Cl)cc(Cl)cc2C(=O)N2CCOCC2)cc1 returned TIM10 inh 4, tim23-1 inh 5, SKKanGAS inh -2, V-ATPase pHluor 2, PfHsp90 set2 -15 and tim10-1 inh 20.
`Cc1noc(/C=C/c2cccnc2)c1[N+](=O)[O-]` gave TIM10 inh 57*, tim23-1 inh 44, SKKanGAS inh 4, V-ATPase pHluor 2, PfHsp90 set2 -32, tim10-1 inh 55*, tim10-1 confirm 57* and tim10 confirm 75*.
N#Cc1sc2nc(C3CC3)cc(-c3ccc(Cl)cc3)c2c1N was read as TIM10 inh 44*, tim23-1 inh 40, SKKanGAS inh 9, V-ATPase pHluor -3, PfHsp90 set2 -9, tim10-1 inh 43*, tim10-1 confirm 36* and tim10 confirm -6.
For O=C(CNc1cccc(C(F)(F)F)c1)N/N=C/c1cccc(Br)c1 the results were TIM10 inh 49*, tim23-1 inh 18, SKKanGAS inh 7, V-ATPase pHluor 6, PfHsp90 set2 -28, tim10-1 inh 44*, tim10-1 confirm 24 and tim10 confirm -28.
O=S(=O)(NCCSCc1c(Cl)cccc1Cl)c1ccc2c(c1)OCCO2 was read as TIM10 inh 50*, tim23-1 inh 48, SKKanGAS inh inconclusive, V-ATPase pHluor 7, PfHsp90 set2 25, tim10-1 inh 53*, tim10-1 confirm 45* and tim10 confirm 35*.
`CC(C)CC(=O)NC(=S)NCCc1ccccc1` gave TIM10 inh 46*, tim23-1 inh 35, SKKanGAS inh -5, V-ATPase pHluor -1, PfHsp90 set2 -11, tim10-1 inh 47*, tim10-1 confirm 22 and tim10 confirm 15.
Cc1cc(C)c2c(=O)[nH]c(SCC(=O)c3ccc(F)c(C)c3)nc2n1 was read as SKKanGAS inh -1, V-ATPase pHluor 1 and PfHsp90 set2 -12.
Screening O=C(Nc1nncs1)c1cc2c(s1)CCC2 returned TIM10 inh 5, tim23-1 inh 19, SKKanGAS inh -2, V-ATPase pHluor -1, PfHsp90 set2 29 and tim10-1 inh -3.
Cc1ccc2nc(-c3ccc(Br)o3)oc(=O)c2c1 was read as TIM10 inh 48*, tim23-1 inh 50, SKKanGAS inh 3, V-ATPase pHluor 3, PfHsp90 set2 -1, tim10-1 inh 41*, tim10-1 confirm 35* and tim10 confirm 33*.
For COc1cccc(C(=O)NNC(=O)C(=O)Nc2cccc(Cl)c2C)c1 the results were TIM10 inh -16, tim23-1 inh 1, SKKanGAS inh 27, V-ATPase pHluor 0, PfHsp90 set2 -23 and tim10-1 inh -14.
`O=C(CSc1nnc(-c2ccccc2)n1-c1ccccc1)c1cccs1` gave TIM10 inh 20, tim23-1 inh 34, SKKanGAS inh -1, V-ATPase pHluor 3, tim10-1 inh 46* and tim10-1 confirm 25.
`CCCCN1C(=O)C(=O)N(CC(=O)NC2CCCc3ccccc32)C1=O` (stereo not drawn) gave TIM10 inh -10, tim23-1 inh 12, SKKanGAS inh 4, V-ATPase pHluor 0, PfHsp90 set2 28 and tim10-1 inh 0.
